Data as given in PubChem BioAssay (EPA / NIEHS).
The source made the active and inactive calls. Rule for the calls: active = hit-call score of the fitted dose curve at least 0.9, where 1 is the maximum; inactive = score below 0.9.

Columns and labels:
Settings in all cases: mRNA level, 48 h; actives raise or lower the signal
[1] = read-out: Bcl-2 (BAX) gene, BAX (gene 581); assay: LTEA_HepaRG_BAX: Life Technologies and Expression Analysis (LTEA) Assay for Bcl-2 (BAX) gene using HepaRG (AID 2283470)
Summary of the method: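 HepaRG (human liver), 48 h exposure, duplicate wells. 8-pt curve, half-log from 100 uM, 0.5% DMSO. BAX transcript by TaqMan qRT-PCR; ACTB/GAPDH/POLR2A normalization; gain or loss vs DMSO baseline.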

[2] = read-out: adenosine kinase (ADK) gene, ADK (gene 132); assay: LTEA_HepaRG_ADK: Life Technologies and Expression Analysis (LTEA) Assay for adenosine kinase (ADK) gene using HepaRG (AID 2283471)
Summary of the method: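 Read-out is ADK transcript level measured by qRT-PCR and normalised to three housekeeping genes. Cells are human HepaRG, dosed for 48 h at up to 100 uM in 0.5% DMSO. Gain or loss of signal is fitted against DMSO controls.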

[3] = read-out: Alpha-fetoprotein (AFP) gene, AFP (gene 174); assay: LTEA_HepaRG_AFP: Life Technologies and Expression Analysis (LTEA) Assay for Alpha-fetoprotein (AFP) gene using HepaRG (AID 2283472)
Summary of the method: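 HepaRG, single lot; 48 h post-plating -> serum-free induction medium; cpd 8-pt, 100 uM top, half-log, 0.5% DMSO, duplicate, 48 h. RNA -> qRT-PCR AFP, norm ACTB/GAPDH/POLR2A. Bidirectional fit vs DMSO.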

BCL2L11 (gene 10018) = assay: LTEA_HepaRG_BCL2L11: Life Technologies and Expression Analysis (LTEA) Assay for Bcl-2 (BCL2L11) gene using HepaRG (AID 2283473)
Summary of the method: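 BCL2L11 transcript levels are measured by Fluidigm qRT-PCR, normalized to three housekeeping genes. HepaRG cultures were plated 48 h, then treated 48 h with test chemical (top 100 uM, half-log, 0.5% DMSO vehicle); curves were fitted bidirectionally against DMSO.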

[4] = read-out: Apoptosis regulator Bcl-2 (Homo sapiens) (UniProt P10415); assay: LTEA_HepaRG_BCL2: Life Technologies and Expression Analysis (LTEA) Assay for Bcl-2 gene using HepaRG (AID 2283475)
Summary of the method: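 HepaRG, plated 48 h then switched to serum-free induction medium; dosed 48 h, 8 conc. (max 100 uM, half-log steps), duplicate, 0.5% DMSO. Lysis in RLT, RNA isolated, TaqMan qRT-PCR for BCL2; ACTB/GAPDH/POLR2A normalisation; bidirectional fit vs DMSO.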

[5] = read-out: Bcl-2 (BID) gene, BID (gene 637); assay: LTEA_HepaRG_BID: Life Technologies and Expression Analysis (LTEA) Assay for Bcl-2 (BID) gene using HepaRG (AID 2283476)
Summary of the method: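 Transcript levels of BID, measured by qRT-PCR and normalized to three housekeeping genes, were fitted bidirectionally against DMSO controls. Cells were HepaRG, dosed 48 h at up to 100 uM.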

Caspase-3 (Homo sapiens) = Caspase-3 (Homo sapiens) (UniProt P42574); assay: LTEA_HepaRG_CASP3: Life Technologies and Expression Analysis (LTEA) Assay for cysteine-aspartic acid protease (CASP3) using HepaRG (AID 2283477)
Caspase-3 (Homo sapiens), sequence (P42574 whole entry, looked up): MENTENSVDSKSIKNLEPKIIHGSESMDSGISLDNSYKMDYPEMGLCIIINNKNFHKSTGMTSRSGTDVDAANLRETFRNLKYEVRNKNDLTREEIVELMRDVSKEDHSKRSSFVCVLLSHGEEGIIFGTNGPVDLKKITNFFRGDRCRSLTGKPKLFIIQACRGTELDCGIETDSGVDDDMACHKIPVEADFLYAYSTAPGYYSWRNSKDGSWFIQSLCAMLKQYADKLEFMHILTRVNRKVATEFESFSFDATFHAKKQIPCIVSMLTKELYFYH
Summary of the method: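 Expression of CASP3 was quantified by TaqMan qRT-PCR against three housekeeping genes (ACTB, GAPDH, POLR2A), bidirectionally versus 0.5% DMSO. HepaRG cultures received compounds in duplicate, top 100 uM with half-log steps, for 48 h in serum-free induction medium.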

[6] = read-out: Cytochrome P450 (CYP24A1), CYP24A1 (gene 1591); assay: LTEA_HepaRG_CYP24A1: Life Technologies and Expression Analysis (LTEA) Assay for Cytochrome P450 (CYP24A1) using HepaRG (AID 2283478)
Summary of the method: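 mRNA of CYP24A1 quantified by TaqMan qRT-PCR (ACTB/GAPDH/POLR2A normalization) after 48 h chemical exposure of HepaRG cells, top concentration 100 uM, half-log steps, 0.5% DMSO vehicle, duplicates. Curves fitted bidirectionally against DMSO baseline.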

[7] = read-out: Cytochrome P450 (CYP1A2), CYP1A2 (gene 1544); assay: LTEA_HepaRG_CYP1A2: Life Technologies and Expression Analysis (LTEA) Assay for Cytochrome P450 (CYP1A2) using HepaRG (AID 2283479)
Summary of the method: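 CYP1A2 transcript measured by TaqMan qRT-PCR against three housekeeping genes after 48-hour chemical exposure of HepaRG cells. Eight-point half-log series topping at 100 uM in 0.5% DMSO, duplicates; gain or loss fitted relative to vehicle.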

[8] = read-out: cysteine-aspartic acid protease (CASP8), CASP8 (gene 841); assay: LTEA_HepaRG_CASP8: Life Technologies and Expression Analysis (LTEA) Assay for cysteine-aspartic acid protease (CASP8) using HepaRG (AID 2283480)
Summary of the method: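 Differentiated human HepaRG cells, plated 48 h then switched to serum-free induction medium, were exposed in duplicate for 48 h to 8 half-log concentrations up to 100 uM in 0.5% DMSO. CASP8 mRNA was quantified by qRT-PCR, normalized to ACTB/GAPDH/POLR2A.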

[9] = read-out: Cytochrome P450 (CYP2B6), CYP2B6 (gene 1555); assay: LTEA_HepaRG_CYP2B6: Life Technologies and Expression Analysis (LTEA) Assay for Cytochrome P450 (CYP2B6) using HepaRG (AID 2283481)
Summary of the method: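 CYP2B6 transcript level quantified by qRT-PCR against three housekeeping genes, fitted bidirectionally relative to DMSO. HepaRG cultures received chemicals for 48 h, 8-point half-log series from 100 uM in 0.5% DMSO, duplicate wells, serum-free induction medium.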

[10] = read-out: Cytochrome P450 2C19 (Homo sapiens) (UniProt P33261); assay: LTEA_HepaRG_CYP2C19: Life Technologies and Expression Analysis (LTEA) Assay for CYP2C19 using HepaRG (AID 2283482)
Summary of the method: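 CYP2C19 transcript levels by qRT-PCR, normalized to three housekeeping genes, in HepaRG cells after 48 h chemical exposure. Eight-point half-log series topping at 100 uM, 0.5% DMSO vehicle. Increases and decreases both fitted against DMSO.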

CYP2C9 (gene 1559) = assay: LTEA_HepaRG_CYP2C9: Life Technologies and Expression Analysis (LTEA) Assay for CYP2C9 using HepaRG (AID 2283484)
Summary of the method: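 Differentiated human HepaRG cells were exposed 48 h in serum-free induction medium to eight half-log concentrations up to 100 uM in 0.5% DMSO. CYP2C9 mRNA was measured by qRT-PCR, normalized to ACTB, GAPDH and POLR2A, and fitted bidirectionally against DMSO.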

CYP2E1 (gene 1571) = assay: LTEA_HepaRG_CYP2E1: Life Technologies and Expression Analysis (LTEA) Assay for CYP2E1 using HepaRG (AID 2283485)
Summary of the method: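 Human liver line HepaRG, plated 48 h, then serum-free induction medium + chemical x 48 h; 8-pt CRC from 100 uM, half-log, 0.5% DMSO, n=2. Readout: CYP2E1 mRNA qRT-PCR vs ACTB/GAPDH/POLR2A; bidirectional fit vs DMSO.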

CYP4A11 (gene 1579) = assay: LTEA_HepaRG_CYP4A11: Life Technologies and Expression Analysis (LTEA) Assay for CYP4A11 using HepaRG (AID 2283486)
Summary of the method: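 Readout is CYP4A11 transcript level by qRT-PCR, normalized to three housekeeping genes and fitted bidirectionally against 0.5% DMSO. Human HepaRG cells were treated 48 h, in duplicate, with an 8-point half-log series topping at 100 uM.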

[11] = read-out: Cytochrome P450 3A4 (Homo sapiens) (UniProt P08684); assay: LTEA_HepaRG_CYP3A4: Life Technologies and Expression Analysis (LTEA) Assay for CYP3A4 using HepaRG (AID 2283487)
Summary of the method: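 HepaRG, 48 h exposure, 8-pt CRC from 100 uM (half-log), 0.5% DMSO, duplicates; serum-free induction medium. Readout: CYP3A4 mRNA, qRT-PCR, ACTB/GAPDH/POLR2A normalization. Bidirectional fit vs DMSO.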

[12] = read-out: DNA damage-inducible transcript 3 (DDIT3), DDIT3 (gene 1649); assay: LTEA_HepaRG_DDIT3: Life Technologies and Expression Analysis (LTEA) Assay for DNA damage-inducible transcript 3 (DDIT3) using HepaRG (AID 2283488)
Summary of the method: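 HepaRG plated 48 h, switched to serum-free induction medium, dosed 48 h (100 uM top, half-log, 8 pts, 0.5% DMSO, n=2); RNA isolated; DDIT3 by qRT-PCR; bidirectional curve fit vs DMSO.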

[13] = read-out: Pro-epidermal growth factor (Homo sapiens) (UniProt P01133); assay: LTEA_HepaRG_EGF: Life Technologies and Expression Analysis (LTEA) Assay for Epidermal growth factor (EGF) using HepaRG (AID 2283489)
Summary of the method: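 EGF transcript measured by Fluidigm TaqMan qRT-PCR with three housekeeping genes for normalization, 48 h after dosing HepaRG cultures in duplicate (top 100 uM, half-log steps, 0.5% DMSO vehicle). Gain or loss relative to DMSO fitted.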

CYP2C8 (gene 1558) = assay: LTEA_HepaRG_CYP2C8: Life Technologies and Expression Analysis (LTEA) Assay for CYP2C8 using HepaRG (AID 2283483)
Summary of the method: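 Differentiated human HepaRG cells were exposed for 48 h in serum-free induction medium to eight half-log concentrations up to 100 uM in 0.5% DMSO, in duplicate. CYP2C8 mRNA was measured by TaqMan qRT-PCR, normalized to ACTB, GAPDH and POLR2A, and fitted bidirectionally against DMSO.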

Measured: AC50

Cytochrome P450 2C19 (Homo sapiens), sequence (P33261 whole entry, looked up): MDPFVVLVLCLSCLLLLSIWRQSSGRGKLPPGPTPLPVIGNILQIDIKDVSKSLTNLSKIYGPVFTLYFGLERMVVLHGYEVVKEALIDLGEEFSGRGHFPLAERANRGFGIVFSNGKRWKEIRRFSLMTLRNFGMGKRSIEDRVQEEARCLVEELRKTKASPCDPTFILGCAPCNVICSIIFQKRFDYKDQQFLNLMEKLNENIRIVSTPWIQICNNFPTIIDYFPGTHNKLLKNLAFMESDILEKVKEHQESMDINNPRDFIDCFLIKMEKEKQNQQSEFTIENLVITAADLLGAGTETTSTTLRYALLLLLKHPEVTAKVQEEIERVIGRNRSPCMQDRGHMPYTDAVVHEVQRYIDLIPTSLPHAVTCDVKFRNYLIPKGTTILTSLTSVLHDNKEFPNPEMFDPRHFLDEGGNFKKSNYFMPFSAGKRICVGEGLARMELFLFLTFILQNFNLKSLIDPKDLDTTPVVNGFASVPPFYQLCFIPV
Cytochrome P450 3A4 (Homo sapiens), sequence (P08684 whole entry, looked up): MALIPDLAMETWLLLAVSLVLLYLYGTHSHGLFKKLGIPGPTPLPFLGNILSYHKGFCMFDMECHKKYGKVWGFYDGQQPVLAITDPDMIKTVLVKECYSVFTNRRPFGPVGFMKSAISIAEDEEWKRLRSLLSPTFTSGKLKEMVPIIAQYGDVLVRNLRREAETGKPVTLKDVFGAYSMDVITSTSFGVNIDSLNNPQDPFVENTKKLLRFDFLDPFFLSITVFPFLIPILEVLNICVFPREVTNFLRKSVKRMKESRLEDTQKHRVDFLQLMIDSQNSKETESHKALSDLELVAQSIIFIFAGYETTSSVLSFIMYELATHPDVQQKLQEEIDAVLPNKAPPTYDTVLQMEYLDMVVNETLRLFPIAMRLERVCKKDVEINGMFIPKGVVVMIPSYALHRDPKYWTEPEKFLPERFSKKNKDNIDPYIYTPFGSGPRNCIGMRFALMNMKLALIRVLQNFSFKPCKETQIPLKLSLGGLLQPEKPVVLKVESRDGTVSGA
Apoptosis regulator Bcl-2 (Homo sapiens), sequence (P10415 whole entry, looked up): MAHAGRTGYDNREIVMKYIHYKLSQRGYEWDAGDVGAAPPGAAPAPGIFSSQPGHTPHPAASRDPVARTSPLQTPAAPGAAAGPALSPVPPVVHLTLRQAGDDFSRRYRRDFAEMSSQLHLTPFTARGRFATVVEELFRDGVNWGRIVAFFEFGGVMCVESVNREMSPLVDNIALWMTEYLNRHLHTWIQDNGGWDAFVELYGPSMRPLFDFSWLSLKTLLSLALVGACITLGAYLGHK

CCCC(=NOCC)C1=C(O)CC(CC(C)SCC)CC1=O (centres undefined)
active: [9] 46.2 µM | [10] 29.6 µM | CYP2E1 (gene 1571) 50.2 µM | [11] 28.4 µM
not listed: CYP2C8 (gene 1558)
inactive: all other assays above

CCOc1cc(C(C)(C)C)ccc1C1COC(c2c(F)cccc2F)=N1 (centres undefined)
active: [3] 25.7 µM | [9] 8.33 µM | [10] 8.34 µM | CYP2C8 (gene 1558) 7.92 µM | CYP2E1 (gene 1571) 18.7 µM | CYP4A11 (gene 1579) 57.4 µM | [11] 4.8 µM | [12] 52.1 µM
not listed: [4]
inactive: all other assays above

CN/C(=N\[N+](=O)[O-])NCc1cnc(Cl)s1
active: [3] 50 µM | [9] 30.8 µM | CYP2E1 (gene 1571) 50 µM
not listed: [4]
inactive: all other assays above

O=P(O)(O)CCCl
active: [10] 0.396 µM
not listed: [4]
inactive: all other assays above

CCN(CC)c1nc(C)cc(OP(=S)(OC)OC)n1
active: [7] 38 µM | [9] 2.79 µM | [10] 12.1 µM | CYP2E1 (gene 1571) 37.4 µM | [11] 10.9 µM
not listed: [4] | CYP2C8 (gene 1558)
inactive: all other assays above
